Cav32 inh: inhibitors of human Cav3.2 T-type calcium channel; O95180; Cav3.2-expressing cells, Fluo-4 calcium fluorescence FDSS; hits give low values; B-score at 10 µM; 100,000 compounds, 4% hits; AID 449739;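 active = single-dose well whose peak fluorescence ratio is a statistical outlier from its plate by either plate-standardised score or position-corrected B-score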
CYP2C9 inhib: blocks human cytochrome P450 2C9. P11712. CYP2C9 Supersomes, luciferin-H conversion, luminescence. inhibition, % at 5 µM. 96,000 compounds, 20% hits;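 active = blocking of liver enzyme CYP2C9 beyond about 50% at 5 µM, limit read from the data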
CYP2C19 activ: cytochrome P450 2C19 (human) activation. P33261. recombinant CYP2C19, luciferin-H EGE luminescence; hits give high values; 0 = fully inhibited enzyme, 1 = untreated enzyme. activation factor at 5 µM. 96,000 tested, under 10 active;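 active = activation factor of at least 2 at 5 µM in the primary screen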;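 note: 0 = wells with 2.5 mM tranylcypromine and 1 = vehicle-only wells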
PTK2B oligo ant: Pyk2 (human) oligomerization antagonism; Q293 cells, Pyk2 FERM NanoBiT luminescence; hits give low values; z-score (the deposit names both 25 µM and 10 µM); 99,000 compounds, 0.83% hits; Q14289; AID 1347419;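 active = Z-score of -3 or lower, scaled per plate to the spread of control and sample wells; inactive = z-score above -3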;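 note: negative z-score means lost luminescence so less FERM oligomerization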
Target sequence (Q14289 whole entry, looked up): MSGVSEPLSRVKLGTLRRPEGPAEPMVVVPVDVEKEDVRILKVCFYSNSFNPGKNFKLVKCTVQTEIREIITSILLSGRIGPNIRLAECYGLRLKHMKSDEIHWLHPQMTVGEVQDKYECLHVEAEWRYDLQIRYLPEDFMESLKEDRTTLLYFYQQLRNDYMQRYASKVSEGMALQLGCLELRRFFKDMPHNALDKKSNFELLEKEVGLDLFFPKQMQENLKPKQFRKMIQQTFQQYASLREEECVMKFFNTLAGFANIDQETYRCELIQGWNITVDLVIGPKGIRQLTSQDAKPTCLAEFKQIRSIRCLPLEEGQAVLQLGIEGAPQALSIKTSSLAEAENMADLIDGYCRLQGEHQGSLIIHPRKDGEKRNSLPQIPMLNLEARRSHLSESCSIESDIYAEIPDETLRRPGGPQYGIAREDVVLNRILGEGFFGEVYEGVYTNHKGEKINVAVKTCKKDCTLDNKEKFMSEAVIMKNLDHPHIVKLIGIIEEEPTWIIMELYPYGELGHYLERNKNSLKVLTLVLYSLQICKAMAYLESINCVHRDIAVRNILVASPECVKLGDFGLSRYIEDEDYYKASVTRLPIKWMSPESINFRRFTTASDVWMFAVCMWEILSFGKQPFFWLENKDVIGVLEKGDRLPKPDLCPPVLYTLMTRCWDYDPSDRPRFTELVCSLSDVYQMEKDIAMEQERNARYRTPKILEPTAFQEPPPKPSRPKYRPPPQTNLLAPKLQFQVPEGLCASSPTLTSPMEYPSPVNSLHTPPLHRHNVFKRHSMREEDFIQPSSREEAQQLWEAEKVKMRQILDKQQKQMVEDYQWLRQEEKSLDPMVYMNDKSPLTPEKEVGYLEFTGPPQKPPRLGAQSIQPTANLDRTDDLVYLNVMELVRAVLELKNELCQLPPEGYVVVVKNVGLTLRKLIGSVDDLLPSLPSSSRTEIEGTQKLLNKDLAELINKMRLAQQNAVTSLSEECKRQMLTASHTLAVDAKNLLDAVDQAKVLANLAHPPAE
CYP2C9 activ: activators of human CYP2C9; recombinant CYP2C9, luciferin-H conversion, luminescence; hits give high values; factor 1 = untreated enzyme, 0 = blocked; activation factor at 5 µM; 96,000 compounds, 1.4% hits;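 active = activation factor of 2 or more for CYP2C9 at a 5 µM dose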;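 note: 0 = sulfaphenazole-blocked wells and 1 = vehicle-only wells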
CYP2C19 inh: blocks human cytochrome P450 2C19; P33261; CYP2C19 Supersomes, luciferin-H EGE luminescence, 30 min; inhibition, % at 5 µM; 96,000 compounds, 21% hits; AID 778;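 active = CYP2C19 inhibition above a set limit at 5 µM in the primary screen, cut at about 50% in these data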;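 note: plate controls were negative control wells for no effect and 2.5 mM tranylcypromine positive control for full effect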
* hit, by the source's call; . = not tested or not shown. Hits are enriched below; roughly 27% of the tested compounds scored in any of these assays.

SMILES	Cav32 inh	CYP2C9 inhib	CYP2C19 activ	PTK2B oligo ant	CYP2C9 activ	CYP2C19 inh
S=C(c1ccc(-c2ccc(Cl)cc2)o1)N1CCCCC1	0.067	80*	0.1	0.24	0.2	92*
Clc1ccc(C2=Nn3c(nnc3-c3cc(-c4ccccc4)n[nH]3)SC2)cc1	-4.1	-15	1.1	-1.2	1.1	-8
CCCC(=O)NC(=S)Nc1ccccc1C(=O)OC	0.76	28	0.4	-0.39	0.7	59*
CCNc1nc(NCC)nc(SCCOC(=O)COc2ccc(Cl)cc2Cl)n1	0.77	18	0.9	0.63	0.8	12
CC(C)c1cc(CN2CCN(CCC#N)CC2)cc(C(C)C)c1O	0.65	-21	1.1	1.2	1.2	-12
Cc1ccc(CNC(=O)c2cc(-c3ccccc3)nn2CC2CC(c3cccc([N+](=O)[O-])c3)=NO2)cc1 (stereo not drawn)	-0.84	.	.	.	.	.
Cn1cc(CNC(=O)C23CC4CC(CC(C4)C2)C3)cn1	0.87	.	.	-0.4	.	.
Cc1ccccc1CNC(=O)c1ccccc1C	0.56	9	0.5	0.13	0.9	54*
Cc1cccc(N2CCN(C(=O)c3cccn4c(=O)c5c(C)c(C)sc5nc34)CC2)c1C	-0.26	96*	0.1	0.43	0	92*
CCN1CCCc2cc(CN(CCN3CCOCC3)C(=O)Nc3ccc(C)c(C)c3)ccc21	-0.96	48	0.4	0.84	0.5	57*
Cc1cnc(NC(=O)c2ccco2)s1	0.79	-3	0.8	-0.09	1	22
COc1ccc2oc(=O)c(C(=O)Oc3ccc(NC(C)=O)cc3)cc2c1	0.019	8	0.9	0.79	0.9	9
CCOC(=O)c1[nH]cnc1C(=O)NC(C)C	0.31	.	.	0.96	.	.
Cc1cc(C)c(S(=O)(=O)NCc2ccc3c(c2)cc(C)n3C)c(C)c1	-2	10	1.3	.	0.9	-25
CC1(C)CC(=O)C2=C(C1)N(c1ccccc1)C(N)=C(C#N)C2c1ccccc1 (stereo not drawn)	1	.	.	0.75	.	.
C=CCn1c(SCC(=O)NCCCC)nc2scc(-c3ccco3)c2c1=O	-2.7*	.	.	0.5	.	.
NC(=O)/C(=C\c1ccccc1)NC(=O)/C=C/c1ccccc1	.	.	.	1.1	.	.
COc1ccc(/C=C2/C(=O)N(CC3CCCO3)C(=S)N2C)c(OC)c1 (stereo not drawn)	-1.8	90*	0.4	-1.8	0.1	64*
CCOC(=O)Cc1csc(N)n1	-0.61	-4	1.1	0.05	1	-8
COc1ccc(CCNC(=O)c2[nH]c(C)c(C(C)=O)c2C)cc1	0.24	73*	0.5	1	0.3	50*
CCN(CC)C(=O)c1[nH]cnc1C(=O)N[C@@H](C)C(=O)OC(C)(C)C	0.69	.	.	.	.	.
CCOC(=O)C1=C(C)OC(N)=C(C#N)C1c1cc(Cl)c(OCC(N)=O)c(OC)c1 (stereo not drawn)	-0.13	89*	0.6	-0.96	0.1	41
CC1CCN(C(=O)CSc2ccc(-c3ccc(F)cc3)nn2)CC1	.	20	0.9	-0.72	0.8	12
O=C(NC1CCCC1)c1ncn[nH]1	.	.	.	-0.38	.	.
Cc1nnsc1Sc1cccc(C(F)(F)F)c1	0.27	-8	1.1	0.24	1.1	-7
SMILES	Cav32 inh	CYP2C9 inhib	CYP2C19 activ	PTK2B oligo ant	CYP2C9 activ	CYP2C19 inh
CCn1cc(/C=N/NS(=O)(=O)c2ccc(OC)cc2)c(C)n1	0.46	69*	0.1	1.5	0.3	87*
O=C(NC1CCCCC1)C(c1cccs1)N(C(=O)Cc1c[nH]c2ccccc12)c1ccc(F)cc1 (stereo not drawn)	-2.8	48	0.3	-1.9	0.5	68*
O=C(CSCCNS(=O)(=O)c1ccccc1)Nc1ccccc1	0.034	50	0.1	3.6	0.5	92*
CC(=O)Nc1cc(S(=O)(=O)Nc2cccc(C)c2)c(C)cc1C	.	-56	0.4	0.25	1.6	65*
CC(=O)N1CCc2cc(S(=O)(=O)CCC(=O)N3CCN(c4ccccn4)CC3)ccc21	0.68	.	.	-0.08	.	.
COCCN1CN(S(=O)(=O)c2ccc(Cl)cc2)c2nc3ccccc3nc21	-0.27	51*	0.1	0.21	0.5	94*
Cc1ccc(Cl)cc1NC(=O)Cn1cc2c(n1)CCCC2	-1.4	20	0.8	.	0.8	22
COC(=O)c1cc(S(=O)(=O)N2CCOCC2)ccc1Sc1ccccc1N	0.3	37	0.9	-0.86	0.6	5
CCN1C(=O)N[C@@H](c2ccco2)C(C(=O)OC)=C1C	-2.4	.	.	.	.	.
COc1ccc(-n2c(Cc3cccn3C)nnc2SCC(=O)NCCc2ccccc2)cc1	-1.8	73*	0.7	-0.2	0.3	34
CCC(=O)N=c1sc2c(C)cc(C)cc2n1CC(=O)OC	-3.5	-3	0.7	.	1	26
CN(C)S(=O)(=O)N1CCN(c2ccccc2)CC1	.	50	0.1	0.76	0.5	86*
COC(=O)c1ccccc1Nc1ccccc1	-0.46	2	1.1	0.12	1	-9
O=C(NCc1ccc2c(c1)OCO2)c1ccc(=O)[nH]c1	0.31	-1	1.2	0.22	1	-16
Cc1cc(C)c(C#N)c(=N)o1	.	0	0.9	0.83	1	6
Cc1cccc(C)c1Oc1nc(-c2ccccc2)ncc1S(=O)(=O)c1ccccc1	-2	85*	0.7	-1.9	0.2	32
CCc1ccc(Nc2nnc(SCC(=O)Nc3cccnc3Cl)s2)cc1	.	.	.	0.28	.	.
O=[N+]([O-])c1cccc(-c2nc(-c3ccncc3)no2)c1	.	53*	0.1	-0.22	0.5	95*
COC(=O)c1cc2cc(NS(=O)(=O)c3ccc(C)cc3)ccc2s1	0.022	.	.	-0.47	.	.
CC1=C(C(=O)OCc2ccccc2)C(c2ccoc2)C(C#N)=C(N)O1 (stereo not drawn)	-0.93	48	0.2	0.28	0.5	77*
CCn1c(SCC(=O)OC2CCCCC2)nnc1-c1ccncc1	0.72	41	0.1	0.62	0.6	88*
O=C(CSC1=NCCS1)N1CCN(c2ccc(Cl)cc2)CC1	0.27	16	0.4	0.83	0.8	62*
CCc1nc(NCCN)c(C#N)c2c1CSC(C)(C)C2	-0.073	35	0.9	0.88	0.6	14
CC1CCN(S(=O)(=O)c2ccc3c(c2)CCN3C(=O)CCC(=O)O)CC1	0.48	-17	0.9	0.31	1.2	7
COc1ccc(Br)cc1C(=O)Nc1cccc(C)c1	0.21	32	0.9	-0.41	0.7	10
CN1C(C(=O)NCc2ccco2)CC2Cn3c(nc4cc(Cl)c(Cl)cc43)C21 (stereo not drawn)	0.89	.	.	.	.	.
CSC1=N/C(=C\c2ccccc2F)C(=O)S1	.	4	0.4	1.2	1	63*
COc1cccc(-c2cc3nc(-c4ccccc4)cc(N4CCC5(CC4)OCCO5)n3n2)c1	-2.1	55*	0.7	-1	0.4	34
